Laboratory results as given in PubChem BioAssay (NCI).
“And” between values parts separate entries of the source, which are not always exact repeats. Equal values may be shown once. This is part of a sample that, as a whole, favours compounds with a hit. Of some 79,000 tested, about 15% had one in any assay. The source holds several records for some structures; these can differ, active in one and inactive in another. The source made the active and inactive calls. Rule as the data show it: active = growth inhibition above about 70%; inactive = the rest.

Key:
[1] = NCI Yeast Anticancer Drug Screen. Data for the rad50 strain (AID 155);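 also: 0% = growth of vehicle-only cultures of the same strain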; details: S. cerevisiae rad50 strain growth inhibition, stronger effect = higher value
In short: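 DNA repair mutant yeast, compound exposure, growth read-out; inhibition is taken relative to vehicle.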

[2] = NCI Yeast Anticancer Drug Screen. Data for the mec2-1 strain (AID 157); details: S. cerevisiae mec2-1 strain, stronger effect = higher value
In short: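 Cells of the genetically defined mec2-1 yeast strain are incubated with test compound. Inhibition of growth is calculated against vehicle-treated controls.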

[3] = NCI Yeast Anticancer Drug Screen. Data for the sgs1 mgt1 strain (AID 161);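 also: 0% = growth of cultures given vehicle only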; details: S. cerevisiae sgs1 mgt1 strain, stronger effect = higher value
In short: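 Test agents were incubated with a DNA-repair-mutant yeast strain. Growth was then read and compared against vehicle-treated controls.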

[4] = NCI Yeast Anticancer Drug Screen. Data for the cln2 rad14 strain (AID 165);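 also: 0% = growth equal to vehicle treated cultures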; details: S. cerevisiae cln2 rad14 strain, stronger effect = higher value
In short: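 The screen exposed genetically defined yeast (cln2 rad14) to test compounds and scored growth inhibition relative to vehicle-treated controls.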

[5] = NCI Yeast Anticancer Drug Screen. Data for the bub3 strain (AID 167); details: S. cerevisiae bub3 mutant strain, stronger effect = higher value
In short: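 In this screen, a yeast mutant lacking normal mitotic checkpoint function is challenged with compound. Relative growth versus vehicle gives the inhibition value.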

[6] = NCI Yeast Anticancer Drug Screen. Data for the mlh1 rad18 strain (AID 175); details: S. cerevisiae mlh1 rad18 strain growth inhibition, stronger effect = higher value
In short: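 Compound-treated yeast growth, normalised to vehicle controls. Strain bears defined DNA repair mutations.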

[7] = at 5.0 µM (retest, dose inferred, filed as 0.5)
[8] = at 50.0 µM (retest, dose inferred, filed as 5.0)

SMILES | growth inhibition [1, 7] | growth inhibition [1, 8] | growth inhibition ([1]; at 50.0 µM) | growth inhibition [2, 7] | growth inhibition [2, 8] | growth inhibition ([2]; at 50.0 µM) | growth inhibition [3, 7] | growth inhibition [3, 8] | growth inhibition ([3]; at 50.0 µM) | growth inhibition [4, 7] | growth inhibition [4, 8] | growth inhibition ([4]; at 50.0 µM) | growth inhibition [5, 7] | growth inhibition [5, 8] | growth inhibition ([5]; at 50.0 µM) | growth inhibition [6, 7] | growth inhibition [6, 8] | growth inhibition ([6]; at 50.0 µM)
COC1=C(C)C(=O)c2c(c(COC(N)=O)c3n2CC2C3N2C)C1=O (centres undefined) | 37% (inactive) | 65% (inactive) | 93% (active) | 2% (inactive) | 52% (inactive) | 95.3% (active) | 30% (inactive) | 74% (active) | 73.8% (active) | -8% (inactive) | 72% (active) | 87.1% (active) | 8% (inactive) | 27% (inactive) | 78.1% (active) | 13% (inactive) | 93% (active) | 96% (active)
CC1CCOC(=O)/C=C/C=C/C(=O)OC2CC3OC4C5OC5(C)C(O)CC4(COC(=O)C1O)C2(C)C31CO1 (centres undefined) | 16% (inactive) | 95% (active) | 90.3% (active) | 27% (inactive) | 90% (active) | 92% (active) | 21% (inactive) | 95% (active) | 91.5% (active) | 42% (inactive) | 97% (active) | 89.5% (active) | 18% (inactive) | 95% (active) | 89.2% (active) | 17% (inactive) | 94% (active) | 89.4% (active)
CCN(CC)C1CC(O[C@H]2C[C@](O)(C(=O)CO)Cc3c(O)c4c(c(O)c32)C(=O)c2c(OC)cccc2C4=O)OC(C)C1O (some centres undefined) | 98% (active) | 98% (active) | 99.2% (active) | 99% (active) | 99% (active) | 99.3% (active) | 99% (active) | 99% (active) | 99.5% (active) | 97% (active) | 98% (active) | 98.8% (active) | 98% (active) | 99% (active) | 99% (active) | 98% (active) | 96% (active) | 99.3% (active)
Cc1nc2c(Br)cc(Br)cc2c(=O)n1-c1ccccc1N | 19% (inactive) | 22% (inactive) | 63% (inactive) | 15% (inactive) | 17% (inactive) | 9.45% (inactive) | 13% (inactive) | 24% (inactive) | 63.8% (inactive) | 18% (inactive) | 37% (inactive) | 19.4% (inactive) | 3% (inactive) | 4% (inactive) | 70.2% (active) | 37% (inactive) | 34% (inactive) | 46.2% (inactive)
Clc1ccc(CCN2CCOCC2)c(Cl)c1 | 4% (inactive) | 27% (inactive) | 62.9% (inactive) | 0% (inactive) | 16% (inactive) | 34.1% (inactive) | 0% (inactive) | 42% (inactive) | 54.4% (inactive) | 31% (inactive) | 30% (inactive) | 58.5% (inactive) | 23% (inactive) | 54% (inactive) | 34.5% (inactive) | 5% (inactive) | 55% (inactive) | 64.9% (inactive)
CC(=O)O[C@H]1C[C@@H]2OC3C=C(C)CCC3(C)[C@@]1(C)[C@@]21CO1 (some centres undefined) | 99% (active) | 99% (active) | 92.5% (active) and 18.9% (inactive) | 100% (active) | 100% (active) | 94.3% (active) and 1.7% (inactive) | 99% (active) | 99% (active) | 94% (active) and 32.1% (inactive) | 99% (active) | 99% (active) | 92.2% (active) and 6.4% (inactive) | 99% (active) | 99% (active) | 92.7% (active) and 2.9% (inactive) | 99% (active) | 99% (active) | 92.8% (active) and 17.9% (inactive)
[O]=[Sb][c]1ccc(Cl)cc1 | 5% (inactive) | 42% (inactive) | 96.7% (active) | 3% (inactive) | 36% (inactive) | 85.5% (active) | 1% (inactive) | 56% (inactive) | 99.1% (active) | 0% (inactive) | 19% (inactive) | 54.3% (inactive) | 4% (inactive) | 48% (inactive) | 87.7% (active) | 3% (inactive) | 35% (inactive) | 93.3% (active)
Cc1cc[n+](C2=C(Nc3cc(C)cc(C)c3)C(=O)c3ccccc3C2=O)cc1 | -3% (inactive) | 9% (inactive) | 24.9% (inactive) | -2% (inactive) | 11% (inactive) | 28.5% (inactive) | -1% (inactive) | 16% (inactive) | 9.5% (inactive) | -9% (inactive) | 1% (inactive) | 6.75% (inactive) | 1% (inactive) | 45% (inactive) | 16% (inactive) | -3% (inactive) | 15% (inactive) | 51.8% (inactive)
COC1=CC2=CCC3C(CCC4(C)C3CCC4(C)OC(C)=O)C2(C)CC1 (centres undefined) | -2% (inactive) | 66% (inactive) | 51.4% (inactive) | 2% (inactive) | 43% (inactive) | 36.5% (inactive) | 0% (inactive) | 82% (active) | 56.4% (inactive) | 0% (inactive) | 35% (inactive) | 30.6% (inactive) | -12% (inactive) | 24% (inactive) | 76.6% (active) | -2% (inactive) | 76% (active) | 55.5% (inactive)
CO/C(N)=C(\C#N)N=Cc1cccnc1 | 25% (inactive) | 26% (inactive) | 29.6% (inactive) | 25% (inactive) | 30% (inactive) | 80.2% (active) | 20% (inactive) | 32% (inactive) | 36.7% (inactive) | 26% (inactive) | 25% (inactive) | 15.4% (inactive) | 29% (inactive) | 47% (inactive) | 48.2% (inactive) | 29% (inactive) | 25% (inactive) | -25.4% (inactive)
COC(=O)C1=C(C)N2CCSC2(C)C(C(=O)OC)C1c1cccc(Cl)c1 (centres undefined) | -21% (inactive) | 85% (active) | 80.3% (active) | 4% (inactive) | 77% (active) | 79.5% (active) | 0% (inactive) | 84% (active) | 82.3% (active) | 17% (inactive) | 66% (inactive) | 69.1% (inactive) | 13% (inactive) | 89% (active) | 81.5% (active) | 6% (inactive) | 90% (active) | 73.2% (active)
CCc1ccc2c(c1)N(CCCN(CCCl)CCCl)c1ccccc1S2 | -4% (inactive) | 85% (active) | 98.5% (active) | 44% (inactive) | 59% (inactive) | 99.2% (active) | -4% (inactive) | 89% (active) | 98.6% (active) | -1% (inactive) | 53% (inactive) | 96.8% (active) | -1% (inactive) | 94% (active) | 98.5% (active) | -2% (inactive) | 94% (active) | 98.6% (active)
O=[N+]([O-])c1cc(S(=O)(=O)F)ccc1S | -76% (inactive) | 89% (active) | 91.2% (active) | -32% (inactive) | 93% (active) | 77.5% (active) | -34% (inactive) | 88% (active) | 88.9% (active) | -40% (inactive) | 90% (active) | 86.7% (active) | -59% (inactive) | 90% (active) | 91.8% (active) | -103% (inactive) | 92% (active) | 95.8% (active)
O=C(O)CN(CCN(CC(=O)O)CC(=O)O)CC(=O)O | 8% (inactive) | 69% (inactive) | 27.9% (inactive) and 13.8% (inactive) and 43.4% (inactive) | 14% (inactive) | 70% (active) | 42.2% (inactive) and 20% (inactive) and 30.6% (inactive) | 11% (inactive) | 74% (active) | 65.8% (inactive) and 26.2% (inactive) and 57.2% (inactive) | -3% (inactive) | 49% (inactive) | -14.9% (inactive) and -22.5% (inactive) and 17.4% (inactive) | 10% (inactive) | 66% (inactive) | 60.7% (inactive) and 38% (inactive) and 53.3% (inactive) | 6% (inactive) | 70% (active) | 44.4% (inactive) and 24.2% (inactive) and 46.9% (inactive)
ClC1=C(Cl)C2(Cl)C3CC4OC4C=CC3C1(Cl)C2(Cl)Cl (centres undefined) | 7% (inactive) and 4% (inactive) | 93% (active) and 96% (active) | 96.3% (active) and 39.2% (inactive) | 12% (inactive) and 5% (inactive) | 97% (active) and 98% (active) | 97.3% (active) and 39% (inactive) | 10% (inactive) and 3% (inactive) | 96% (active) and 98% (active) | 96.8% (active) and 73.6% (active) | 0% (inactive) | 96% (active) | 95.3% (active) and 47.4% (inactive) | 2% (inactive) and 5% (inactive) | 96% (active) and 97% (active) | 97.1% (active) and 26.6% (inactive) | 8% (inactive) and 2% (inactive) | 96% (active) | 95.3% (active) and 60.9% (inactive)
N#CC(C#N)=Cc1ccc([N+](=O)[O-])s1 | -83% (inactive) | 98% (active) | 99.6% (active) | -45% (inactive) | 99% (active) | 99.6% (active) | -42% (inactive) | 98% (active) | 99.2% (active) | -53% (inactive) | 98% (active) | 98.5% (active) | -66% (inactive) | 98% (active) | 99.3% (active) | -83% (inactive) | 97% (active) | 99.2% (active)
CCC1(C2=CCCCC2)C(=O)NC(=S)NC1=O | -101% (inactive) | 62% (inactive) | 8.05% (inactive) and 60.1% (inactive) | -11% (inactive) | 76% (active) | -3.9% (inactive) and 5.6% (inactive) | 22% (inactive) | 77% (active) | 0.6% (inactive) and 51.5% (inactive) | -14% (inactive) | 62% (inactive) | -32.4% (inactive) and -0.6% (inactive) | 4% (inactive) | 62% (inactive) | 6.05% (inactive) and 34.2% (inactive) | 0% (inactive) | 79% (active) | 25.5% (inactive) and 85% (active)
CN1CC(C(=O)NC2(C)OC3(O)C4CCCN4C(=O)C(Cc4ccccc4)N3C2=O)C=C2c3cccc4[nH]cc(c34)CC21 (centres undefined) | 26% (inactive) and -4% (inactive) | 35% (inactive) and 23% (inactive) | 8.55% (inactive) and 49.2% (inactive) | 6% (inactive) and -1% (inactive) | 14% (inactive) and 29% (inactive) | 6.75% (inactive) and 70.6% (active) | 4% (inactive) and -2% (inactive) | 12% (inactive) and 50% (inactive) | -9.3% (inactive) and 61.7% (inactive) | -15% (inactive) and 1% (inactive) | 22% (inactive) and 15% (inactive) | -11.6% (inactive) and 40.9% (inactive) | -24% (inactive) and 2% (inactive) | 4% (inactive) and 30% (inactive) | 8.25% (inactive) and 57% (inactive) | 2% (inactive) and -3% (inactive) | 33% (inactive) and 65% (inactive) | 51.1% (inactive) and 73% (active)
